Measured potencies and affinities stand elsewhere.
Molecular target: NAD-dependent protein deacylase sirtuin-5, mitochondrial (Homo sapiens) (UniProt Q9NXA8)
Test: blockers of sirtuin-5 peptide desuccinylation – biochemical, fluorescence imaging, cherry-pick, set 6, dose response (AID 720597);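 further: lower AMC signal can also come from blocking the trypsin step; 0% = median of neutral control wells and -100% = median of positive control wells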
Conditions: Purified SirT5, succinyl-peptide-AMC/trypsin fluorescence; series mostly up to 15 µM; activity change, negative = inhibition: at the top concentration;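 active means fitted half-maximal dose no more than twice the top valid tested dose, for compounds that lower signal; inconclusive means fit invalid, or curve flat with activity between -70 and -30; inactive means potency past limit, curve flat within ±30, or signal increasing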

Chain of NAD-dependent protein deacylase sirtuin-5, mitochondrial (Homo sapiens) (Q9NXA8 whole entry, looked up): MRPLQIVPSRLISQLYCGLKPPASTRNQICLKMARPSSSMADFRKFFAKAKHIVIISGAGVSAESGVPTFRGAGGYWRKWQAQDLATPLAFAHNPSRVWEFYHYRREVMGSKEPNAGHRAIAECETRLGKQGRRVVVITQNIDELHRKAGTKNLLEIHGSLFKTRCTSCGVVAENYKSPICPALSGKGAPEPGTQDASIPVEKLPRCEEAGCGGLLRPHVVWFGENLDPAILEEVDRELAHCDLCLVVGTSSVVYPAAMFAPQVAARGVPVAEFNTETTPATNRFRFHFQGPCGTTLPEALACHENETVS

Activity change, negative = inhibition, inactive:
COc1cccc(-c2ccc3c(c2)[C@@H]2[C@@H](CCN2C(=O)c2ccccc2F)[C@H](CO)N3C)c1 -1.31%
C[C@@H]1CCCCO[C@@H](CN(C)C(=O)CCCN(C)C)[C@@H](C)CN([C@H](C)CO)C(=O)c2cc(NS(=O)(=O)c3ccccc3)ccc2O1 -10.3% [at 16 µM]
CCCC#Cc1ccc([C@@H]2[C@H]3CN(S(=O)(=O)Cc4ccccc4)CCCCN3[C@H]2CO)cc1 25.8%
O=S(=O)(c1ccc(F)cc1)N1CCCCN2[C@@H](CO)[C@@H](c3ccc(C#CC4CCCC4)cc3)[C@@H]2C1 -19.5%
Cc1ccc(S(=O)(=O)N(C)C[C@@H]2OCCCC[C@H](C)Oc3ccc(NS(=O)(=O)c4ccc(Cl)cc4)cc3C(=O)N([C@@H](C)CO)C[C@H]2C)cc1 -0.777%
C[C@H](CO)N1C[C@H](C)[C@H](CN(C)Cc2cccc(C(F)(F)F)c2)OCc2ccccc2-c2ccccc2C1=O -13.7%
CN(C)C(=O)c1cccc(-c2ccc([C@@H]3[C@@H](CO)N4CCCCN(S(C)(=O)=O)C[C@H]34)cc2)c1 -17.2%
C[C@H]1CN([C@@H](C)CO)C(=O)c2ccccc2-c2ccccc2CO[C@H]1CN(C)Cc1ccc(F)cc1 -27.3% [at 16 µM]
Cc1noc(C)c1NC(=O)N(C)C[C@@H]1OCCCC[C@H](C)Oc2ccc(NC(=O)Nc3ccc(F)cc3)cc2C(=O)N([C@@H](C)CO)C[C@@H]1C -8.47%
C[C@@H]1CN([C@@H](C)CO)C(=O)c2cc(NS(=O)(=O)c3ccccc3)ccc2O[C@@H]1CN(C)Cc1ccc(Oc2ccccc2)cc1 -5.98%
C[C@H]1CN([C@@H](C)CO)C(=O)c2ccccc2-c2ccccc2CO[C@H]1CN(C)Cc1ccccc1C(F)(F)F -22.2%
CC(C)NC(=O)Nc1ccc2c(c1)C(=O)N([C@H](C)CO)C[C@H](C)[C@H](CN(C)C(=O)Cc1ccccc1)OCCCC[C@H](C)O2 -25.6%
C[C@H]1CN([C@@H](C)CO)S(=O)(=O)c2ccc(C3=CCCCC3)cc2O[C@H]1CN(C)S(=O)(=O)c1ccc(F)cc1 12.9%
CC(=O)N1CC(=O)N2[C@@H](CO)[C@H](c3ccc(-c4ccc(C(=O)N(C)C)cc4)cc3)[C@@H]2C1 -18.5%
COc1ccc(S(=O)(=O)Nc2ccc3c(c2)C(=O)N([C@@H](C)CO)C[C@@H](C)[C@@H](CN(C)S(=O)(=O)c2cccs2)OCCCC[C@H](C)O3)cc1 -15.8%
COc1ccc(S(=O)(=O)N(C)C[C@@H]2OCCCC[C@@H](C)Oc3ccc(NC(=O)Nc4ccc(C(F)(F)F)cc4)cc3C(=O)N([C@@H](C)CO)C[C@@H]2C)cc1 10.5%
Cc1noc(C)c1S(=O)(=O)N(C)C[C@@H]1OCCCC[C@@H](C)Oc2ccc(NC(=O)Nc3cccc4ccccc34)cc2C(=O)N([C@H](C)CO)C[C@@H]1C -28%
O=C(CCN1CCCCC1)N[C@@H]1CC[C@@H](CC(=O)N2CCC(Cc3ccccc3)CC2)O[C@@H]1CO -11.3%
COc1cccc(NC(=O)N2CC(=O)N3[C@H](CO)[C@@H](c4ccc(C#CCC5CCCC5)cc4)[C@H]3C2)c1 -27%
C[C@@H]1CN([C@@H](C)CO)C(=O)Cc2cc(NS(=O)(=O)c3ccccc3)ccc2O[C@H]1CN(C)CC1CCCCC1 -21.3%
O=C(CN1CCOCC1)N1CC[C@H]2[C@H](CO)Nc3ccc(-c4ccc(F)cc4)cc3[C@H]21 -8.05%
Cc1ccc(S(=O)(=O)N(C)C[C@@H]2OCCCC[C@@H](C)Oc3ccc(NS(=O)(=O)c4ccccc4)cc3C(=O)N([C@@H](C)CO)C[C@@H]2C)cc1 15.3%
O=S(=O)(c1ccc(F)cc1)N1CCCCN2[C@H](CO)[C@H](c3ccc(-c4ccccc4F)cc3)[C@@H]2C1 9.04%
CO[C@H]1CN(C)C(=O)c2cccc(C#N)c2OC[C@H]2O[C@H](CC[C@@H]2OC)CCN(C)C(=O)[C@H]1C 17.8%
C[C@@H]1CN([C@H](C)CO)S(=O)(=O)c2ccc(/C=C/c3ccccc3)cc2O[C@@H]1CN(C)C(=O)c1ccc2c(c1)OCO2 21.7%
COc1ccc(C#Cc2ccc([C@@H]3[C@@H](CO)N4C(=O)CN(C(=O)c5cccnc5)C[C@H]34)cc2)cc1 -11.8%
C[C@H](CO)N1C[C@H](C)[C@@H](CN(C)Cc2ccc(C(F)(F)F)cc2)OCCCC[C@H](C)Oc2ccc(NS(=O)(=O)c3ccc(F)cc3)cc2C1=O -23.3%
C[C@H](CO)N1C[C@H](C)[C@H](CN(C)S(=O)(=O)c2ccc(F)cc2)Oc2cc(C#Cc3ccc(F)cc3)ccc2S1(=O)=O 38.2%
COc1ccc(S(=O)(=O)Nc2ccc3c(c2)C(=O)N([C@@H](C)CO)C[C@@H](C)[C@H](CN(C)Cc2ccc(-c4ccccc4)cc2)O3)cc1 -10.6%
COc1ccccc1S(=O)(=O)N(C)C[C@@H]1Oc2cc(C#CCC3CCCC3)ccc2S(=O)(=O)N([C@H](C)CO)C[C@H]1C -8.51%
Cc1ccc(S(=O)(=O)Nc2ccc3c(c2)C(=O)N([C@H](C)CO)C[C@@H](C)[C@@H](CN(C)Cc2ccc(C(F)(F)F)cc2)OCCCC[C@H](C)O3)cc1 -3.28%
Cc1noc(C)c1NC(=O)Nc1cccc2c1O[C@@H](CN(C)Cc1ccc(Oc3ccccc3)cc1)[C@@H](C)CN([C@@H](C)CO)C2=O 10.8%
C[C@H](CO)N1C[C@H](C)[C@@H](CN(C)S(=O)(=O)c2cccc(F)c2)Oc2ncc(C#CC3CCCCC3)cc2C1=O 6.48%
COc1ccc(NC(=O)Nc2ccc3c(c2)C(=O)N([C@H](C)CO)C[C@H](C)[C@@H](CN(C)Cc2ccc(C(F)(F)F)cc2)O3)cc1 -6.42%
C[C@H](CO)N1C[C@H](C)[C@@H](CN(C)Cc2ccc(Oc3ccccc3)cc2)Oc2ccc(NC(=O)Cc3ccccc3)cc2C1=O -0.649%
O=C(CCN1CCCCC1)N[C@H]1CC[C@@H](CCn2cc(-c3ccc(F)cc3)nn2)O[C@H]1CO -3.15%
C[C@@H]1CN([C@@H](C)CO)C(=O)Cc2cc(NS(=O)(=O)c3ccc(F)cc3)ccc2O[C@@H]1CN(C)C(=O)NC1CCCCC1 -20.9%
COc1ccc(CN(C)C[C@H]2OCCCC[C@@H](C)Oc3ccc(NC(=O)NC4CCCCC4)cc3C(=O)N([C@H](C)CO)C[C@H]2C)cc1 -22.3%
CC(=O)N(C)C[C@H]1Oc2ncc(C3=CCCC3)cc2C(=O)N([C@H](C)CO)C[C@H]1C -4.28%
Cc1ccc(S(=O)(=O)Nc2ccc3c(c2)CC(=O)N([C@@H](C)CO)C[C@H](C)[C@@H](CN(C)Cc2ccc(-c4ccccc4)cc2)O3)cc1 33.9%

From PubChem BioAssay AID720597 (Broad Institute, 2013)
